# PubChem BioAssay (Tox21)
# Inconclusive results are not listed. A call without a number means that no potency is given here. More than one record can exist for a structure, and the calls need not agree. Calls of active or inactive are those of the source. The call rests on the fitted dose curve.
# How the values were obtained:
# [1] = target: Acetylcholinesterase (Homo sapiens) (UniProt P22303); test: Acetylcholinesterase (AChE) small molecule antagonists: colormetric cell-based qHTS assay (AID 1347395); further: nearly all actives have a fitted effect of over 30% in size
# Outline: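 Colorimetric read-out: DTNB detects thiocholine released when cellular AChE in SH-SY5Y cells hydrolyses acetylthiocholine. Cells attached overnight, received compound for 30 min at 37 C, then substrate mix for 90 min at 37 C.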
# [2] = target: Acetylcholinesterase (Homo sapiens) (UniProt P22303); test: Acetylcholinesterase (AChE) small molecule antagonists: enzyme-based qHTS assay (AID 1347397); settings: Potency: AChE enzyme activity inhibition; outcome: AChE enzyme activity inhibition; further: nearly all actives have a fitted effect of over 55% in size
# Outline: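 Recombinant human AChE, dispensed at 50 mU/mL, was preincubated with Tox21 10K compounds or DMSO vehicle for 30 min at room temperature. DTNB plus acetylthiocholine was then added, and thiocholine was measured colorimetrically after a further 10 min.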
# [3] = target: Acetylcholinesterase (Homo sapiens) (UniProt P22303); test: Acetylcholinesterase (AChE) small molecule antagonists: fluorescence cell-based qHTS assay (AID 1347398); settings: Potency: AChE activity; outcome: AChE activity; further: nearly all actives have a fitted effect of over 50% in size
# Outline: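 Human SH-SY5Y cells were plated overnight at 37 C, exposed to compound for 30 min at 37 C, 5% CO2, then given acetylthiocholine plus Thiolite Green for 40 min at room temperature; thiocholine fluorescence (Ex/Em 490/520 nm) reports endogenous AChE activity.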
# Potency means the concentration at half of the fitted maximal effect.
# Acetylcholinesterase (Homo sapiens), sequence (P22303 whole entry, looked up): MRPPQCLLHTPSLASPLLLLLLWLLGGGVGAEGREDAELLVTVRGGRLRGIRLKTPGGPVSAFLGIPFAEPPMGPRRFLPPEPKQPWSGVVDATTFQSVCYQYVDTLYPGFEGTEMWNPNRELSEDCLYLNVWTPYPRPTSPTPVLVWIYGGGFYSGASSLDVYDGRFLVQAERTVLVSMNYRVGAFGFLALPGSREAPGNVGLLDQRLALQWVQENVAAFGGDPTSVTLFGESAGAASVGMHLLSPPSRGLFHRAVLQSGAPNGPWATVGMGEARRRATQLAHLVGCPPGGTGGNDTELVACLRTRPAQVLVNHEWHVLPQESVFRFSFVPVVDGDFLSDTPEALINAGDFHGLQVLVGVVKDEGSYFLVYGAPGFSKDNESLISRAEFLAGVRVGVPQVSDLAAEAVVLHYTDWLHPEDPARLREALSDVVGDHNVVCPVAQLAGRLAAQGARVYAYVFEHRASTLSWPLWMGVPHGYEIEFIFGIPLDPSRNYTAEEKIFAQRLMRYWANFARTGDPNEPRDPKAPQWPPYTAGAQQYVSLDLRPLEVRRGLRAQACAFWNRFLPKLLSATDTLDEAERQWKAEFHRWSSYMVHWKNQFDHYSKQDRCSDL
smiles,measurement,setting,value
CN1CCN(C2=Nc3cc(Cl)ccc3Nc3ccccc32)CC1,Potency,[1],inactive
same,Potency,[2],inactive
O=c1[nH]c(=O)c2[nH]c(=O)[nH]c2[nH]1,"activity, negative = inhibition",[1],0.0138% [at 10.5 µM] (inactive)
same,"activity change, negative = inhibition",[2],2.79% [at 10.5 µM] (inactive)
same,"activity change, negative = inhibition",[3],6.44% [at 10.5 µM] (inactive)
Cc1cc(C)cc(OCC2CNC(=O)O2)c1 (stereo not drawn),Potency,[1],inactive
same,Potency,[2],inactive
same,Potency,[3],inactive
O=C1C(c2[nH]c3ccc(S(=O)(=O)O)cc3c2O)=Nc2ccc(S(=O)(=O)O)cc21,Potency,[1],inactive
same,Potency,[2],inactive
same,Potency,[3],inactive
N/C(=N\N=C\c1ccc(Cl)cc1)N/N=C/c1ccc(Cl)cc1,Potency,[1],inactive
same,Potency,[2],inactive
same,Potency,[3],inactive
CCC(C(=O)OCCN1CCOC(c2ccccc2)C1C)c1ccccc1 (stereo not drawn),Potency,[1],inactive
same,Potency,[2],inactive
same,Potency,[3],inactive
CC[C@]1(O)C[C@@H]2CN(CCc3c([nH]c4ccccc34)[C@@](C(=O)OC)(c3cc4c(cc3OC)N(C)[C@H]3[C@@](O)(C(=O)OC)[C@H](OC(C)=O)[C@]5(CC)C=CCN6CC[C@]43[C@@H]65)C2)C1,Potency,[1],inactive
same,Potency,[2],inactive
same,Potency,[3],inactive
Cc1c(Cl)cccc1Cl,Potency,[1],inactive
same,Potency,[2],inactive
same,Potency,[3],inactive
CN[C@@H]1[C@H](O)[C@H](NC)[C@H]2O[C@@]3(O)C(=O)C[C@@H](C)O[C@H]3O[C@@H]2[C@H]1O,Potency,[1],inactive
same,Potency,[2],inactive
same,Potency,[3],inactive
CCN(C(=O)c1cc(C)cc(OC[C@H](C)Nc2ccncc2)c1)C(C)C,Potency,[1],12.5 µM (active)
same,Potency,[2],22.2 µM (active)
same,Potency,[3],6.26 µM (active)
Cc1onc(-c2ccccc2Cl)c1C(=O)N[C@@H]1C(=O)N2[C@@H]1SC(C)(C)[C@@H]2C(=O)O,Potency,[1],inactive
same,Potency,[2],inactive
same,Potency,[3],inactive
CCC(C)(C)c1cc(O)c(C(C)(C)CC)cc1O,Potency,[1],inactive
same,Potency,[2],inactive
same,Potency,[3],inactive
O=[N+]([O-])c1ccc(O)cc1C(F)(F)F,Potency,[1],inactive
same,Potency,[2],inactive
same,Potency,[3],inactive
CC1COc2ccccc2N1C(=O)C(Cl)Cl (stereo not drawn),Potency,[1],inactive
same,Potency,[2],inactive
same,Potency,[3],inactive
OCCOc1cccc(OCCO)c1,Potency,[1],inactive
same,Potency,[2],inactive
same,Potency,[3],inactive
CC(C)=CC(C)(C)C,Potency,[1],inactive
same,Potency,[2],inactive
CC1(C)CC(O)CC(C)(C)N1,Potency,[1],inactive
same,Potency,[2],inactive
same,Potency,[3],inactive
CCn1nc(C(=O)O)c(=O)c2cc3c(cc21)OCO3,Potency,[1],inactive
same,Potency,[2],inactive
same,Potency,[3],inactive
COc1ccc(-c2nc3ccc(C4=NNC(=O)CC4C)cc3[nH]2)cc1 (stereo not drawn),Potency,[1],inactive
same,Potency,[2],inactive
Cc1cnc(C(=O)NCCc2ccc(S(=O)(=O)NC(=O)NC3CCCCC3)cc2)cn1,Potency,[1],inactive
same,Potency,[2],inactive
same,Potency,[3],inactive
O=C1c2c(O)ccc([N+](=O)[O-])c2C(=O)c2c([N+](=O)[O-])ccc(O)c21,Potency,[1],0.789 µM (active)
same,Potency,[2],25 µM (active)
same,Potency,[3],8.86 µM (active)
C[N+]1(C)CCC(OC(=O)C(O)(c2ccccc2)C2CCCC2)C1 (stereo not drawn),Potency,[1],inactive
same,Potency,[2],inactive
same,Potency,[3],inactive
CC(C(=O)O)c1cccc(C(=O)c2ccccc2)c1 (stereo not drawn),Potency,[1],inactive
same,Potency,[2],inactive
same,Potency,[3],inactive
CCCC(=O)Nc1ccc(OCC(O)CNC(C)C)c(C(C)=O)c1 (stereo not drawn),Potency,[1],inactive
same,Potency,[2],inactive
same,Potency,[3],inactive
CCCCCC#CC(=O)OC,Potency,[1],inactive
same,Potency,[2],inactive
same,Potency,[3],inactive
O=Cc1c2ccccc2c(Cl)c2ccccc12,Potency,[1],inactive
same,Potency,[2],inactive
same,Potency,[3],inactive
CCN[C@@H]1C[C@H](N)[C@@H](OC2OC(CN)=CCC2N)[C@H](O)[C@H]1O[C@H]1OC[C@](C)(O)[C@H](NC)[C@H]1O (stereo partly drawn),"activity, negative = inhibition",[1],0.264% [at 0.435 µM] (inactive)
same,"activity change, negative = inhibition",[2],0.139% [at 0.435 µM] (inactive)
same,"activity change, negative = inhibition",[3],7.61% [at 0.439 µM] (inactive)
COc1ccc(-n2nc(CCC(=O)N(C)O)cc2-c2ccc(Cl)cc2)cc1,Potency,[1],inactive
same,Potency,[2],inactive
same,Potency,[3],inactive
CCOC(=O)c1c(N)sc2c1CCN(Cc1ccccc1)C2,Potency,[1],12.3 µM (active)
same,Potency,[2],24.5 µM (active)
Cn1ccc2cc3c(cc21)CCN3C(=O)Nc1cccnc1,"activity, negative = inhibition",[1],-3.7% [at 23.6 µM] (inactive)
same,"activity change, negative = inhibition",[2],-19.7% [at 23.6 µM] (inactive)
same,"activity change, negative = inhibition",[3],-28.9% [at 23.8 µM] (inactive)
CCCCOC(=O)COc1ccc(Cl)cc1Cl,Potency,[1],inactive
same,Potency,[2],inactive
same,Potency,[3],inactive
CC(C)NC[C@@H](O)COc1ccc(CC(N)=O)cc1,Potency,[1],inactive
same,Potency,[2],inactive
same,Potency,[3],inactive
CN(C)C(=S)SC(=S)N(C)C,Potency,[1],56.4 µM (active) and inactive
same,Potency,[2],inactive
same,Potency,[3],35.6 µM (active) and inactive
CCN(CCC#N)c1ccccc1,Potency,[1],inactive
same,Potency,[2],inactive
same,Potency,[3],inactive
CNCCCN1c2ccccc2CCc2ccccc21,Potency,[1],inactive
same,Potency,[2],inactive
same,Potency,[3],inactive
CN1[C@@H]2CC[C@H]1CC(OC(=O)c1c[nH]c3ccccc13)C2 (stereo partly drawn),Potency,[1],inactive
same,Potency,[2],inactive
same,Potency,[3],inactive
Cc1cccc(C)c1OCC(C)N (stereo not drawn),outcome,[1],inactive
same,outcome,[2],inactive
same,outcome,[3],inactive
O=C1CN(/N=C/c2ccc([N+](=O)[O-])o2)C(=O)N1,Potency,[1],inactive
same,Potency,[2],inactive
same,Potency,[3],inactive
COC(=O)C1=C(C)NC(C)=C(C(=O)OCCN(C)Cc2ccccc2)C1c1cccc([N+](=O)[O-])c1 (stereo not drawn),Potency,[1],inactive
same,Potency,[2],inactive
CS(=O)(=O)OCCCCOS(C)(=O)=O,Potency,[1],inactive
same,Potency,[2],inactive
same,Potency,[3],inactive
Oc1ccc(O)cc1,Potency,[1],inactive
same,Potency,[2],inactive
same,Potency,[3],inactive
O=C1c2ccccc2C(=O)N1CCc1noc(-c2ccc(CN3CCCCCC3)s2)n1,Potency,[1],6.51 µM (active)
same,Potency,[2],23.1 µM (active)
same,Potency,[3],3.26 µM (active)
N#[N+]c1ccc2c(S(=O)(=O)[O-])cccc2c1O,Potency,[1],inactive
same,Potency,[2],inactive
same,Potency,[3],inactive
CC1OC1C1CCC2(C)OC2C1 (stereo not drawn),Potency,[1],inactive
same,Potency,[2],inactive
same,Potency,[3],inactive
COc1ccc(OC)c(C(O)CNC(=O)CN)c1 (stereo not drawn),Potency,[1],inactive
same,Potency,[2],inactive
same,Potency,[3],inactive
COC=O,"activity, negative = inhibition",[1],2.05% [at 10.5 µM] (inactive)
same,"activity change, negative = inhibition",[2],0.267% [at 10.5 µM] (inactive)
same,"activity change, negative = inhibition",[3],-1.7% [at 10.5 µM] (inactive)
C[C@]12CC[C@@H]3c4ccc(O)cc4CC[C@H]3[C@@H]1CC[C@@H]2OC(=O)CCC1CCCC1,Potency,[1],inactive
same,Potency,[2],inactive
same,Potency,[3],inactive
CCOC(=O)CC(=O)c1ccccc1,Potency,[1],inactive
same,Potency,[2],inactive
same,Potency,[3],inactive
Clc1ccc2c(c1)C(N1CCNCC1)=Nc1ccccc1O2,Potency,[1],inactive
same,Potency,[2],inactive
same,Potency,[3],inactive
CC1=C(CC(=O)O)c2cc(F)ccc2/C1=C\c1ccc(S(C)=O)cc1 (stereo not drawn),Potency,[1],inactive
same,Potency,[2],inactive
same,Potency,[3],inactive
CC(=O)N[C@@H](CS)C(=O)O,Potency,[1],inactive
same,Potency,[2],inactive
same,Potency,[3],inactive
CCOCCC(=O)OCC,Potency,[1],inactive
same,Potency,[2],inactive
same,Potency,[3],inactive
CC(COC(=O)c1ccccc1)OC(=O)c1ccccc1 (stereo not drawn),Potency,[1],inactive
same,Potency,[2],inactive
same,Potency,[3],inactive
CC(C)(C)NCC(O)c1ccc(O)c(CO)c1 (stereo not drawn),Potency,[1],inactive
same,Potency,[2],inactive
same,Potency,[3],inactive
C=CC(C)(CCC=C(C)C)OC(=O)c1ccccc1 (stereo not drawn),Potency,[1],inactive
same,Potency,[2],inactive
same,Potency,[3],inactive
CCCC(=O)c1cc(O)c(O)cc1O,Potency,[1],inactive
same,Potency,[2],inactive
same,Potency,[3],inactive
O=C(O)CCc1nc(-c2ccccc2)c(-c2ccccc2)o1,Potency,[1],inactive
same,Potency,[2],inactive
same,Potency,[3],inactive
CC(C)C(=O)OCc1ccccc1,Potency,[1],inactive
same,Potency,[2],inactive
same,Potency,[3],inactive
CN(C)C(=O)C(CCN1CCC(O)(c2ccc(Cl)cc2)CC1)(c1ccccc1)c1ccccc1,Potency,[1],inactive
same,Potency,[2],inactive
same,Potency,[3],inactive
CCCCCCCCC,Potency,[1],inactive
same,Potency,[2],inactive
same,Potency,[3],inactive
Cc1ccc(C(C)C)cc1O,Potency,[1],inactive
same,Potency,[2],inactive
same,Potency,[3],inactive
